Data from paper PMC7862700, “An all-to-all approach to the identification of sequence-specific readers for epigenetic DNA modifications on cytosine”.

What was measured:
Assay in all cases: DAPPL (digital affinity profiling via proximity ligation, sequencing); 10 mM Tris-HCl pH 7.5, 50 mM NaCl, 1 mM DTT, 4% glycerol, room temperature, 30 min; GST-TFs on glutathione beads, 16-mer random dsDNA library, 0.1% formaldehyde crosslink after washing; high values mean tight binding
FEV = target: T1, FEV (Homo sapiens, UniProt Q99581 1-238); settings: protein: recombinant; tags: N-terminal GST; dsDNA, one strand shown
T1 sequence: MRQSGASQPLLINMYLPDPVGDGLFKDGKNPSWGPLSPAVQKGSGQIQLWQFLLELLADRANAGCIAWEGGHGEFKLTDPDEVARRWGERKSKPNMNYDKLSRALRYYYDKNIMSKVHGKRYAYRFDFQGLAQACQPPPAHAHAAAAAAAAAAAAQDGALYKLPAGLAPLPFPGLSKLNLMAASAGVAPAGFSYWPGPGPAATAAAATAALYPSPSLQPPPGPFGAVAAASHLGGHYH
Summary of the method: (§1)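 Binding signal is each hexamer's read frequency for a factor divided by its frequency in the tag-only sample. The factors were GST-fused human transcription factors from yeast, captured on glutathione beads, DNA-barcoded and pooled with that sample. Pools were incubated with 200 nmole of a random double-stranded 16-mer DNA library in Tris/NaCl/DTT/glycerol buffer at room temperature for 30 min, then washed, crosslinked with 0.1% formaldehyde, proximity-ligated with BsaI/T4 ligase (1 h, 37 °C), PCR-amplified and sequenced on an Illumina NextSeq500.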

ETV5 = ETV5 (Homo sapiens, UniProt P41161 1-510); settings: protein: recombinant; tags: N-terminal GST; dsDNA, one strand shown
Chain of ETV5 (P41161 whole entry): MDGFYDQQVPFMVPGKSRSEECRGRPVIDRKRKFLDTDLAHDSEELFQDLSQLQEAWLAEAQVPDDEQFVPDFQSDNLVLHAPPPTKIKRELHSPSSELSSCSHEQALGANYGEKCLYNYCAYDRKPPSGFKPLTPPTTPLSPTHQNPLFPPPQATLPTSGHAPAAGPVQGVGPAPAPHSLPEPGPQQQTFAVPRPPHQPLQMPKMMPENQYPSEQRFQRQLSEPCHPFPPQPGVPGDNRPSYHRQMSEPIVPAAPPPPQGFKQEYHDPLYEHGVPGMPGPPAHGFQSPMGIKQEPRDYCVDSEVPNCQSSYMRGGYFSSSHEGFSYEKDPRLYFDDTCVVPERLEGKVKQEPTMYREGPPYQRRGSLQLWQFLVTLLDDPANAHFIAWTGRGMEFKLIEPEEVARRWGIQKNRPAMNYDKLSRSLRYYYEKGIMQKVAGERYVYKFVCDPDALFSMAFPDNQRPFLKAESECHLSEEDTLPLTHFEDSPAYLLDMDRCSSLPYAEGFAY
Summary of the method: as §1

HSF1 = HSF1 (Homo sapiens, UniProt Q00613 1-529); settings: protein: recombinant; tags: N-terminal GST; chain copies: 3; dsDNA, one strand shown
Chain of HSF1 (Q00613 whole entry): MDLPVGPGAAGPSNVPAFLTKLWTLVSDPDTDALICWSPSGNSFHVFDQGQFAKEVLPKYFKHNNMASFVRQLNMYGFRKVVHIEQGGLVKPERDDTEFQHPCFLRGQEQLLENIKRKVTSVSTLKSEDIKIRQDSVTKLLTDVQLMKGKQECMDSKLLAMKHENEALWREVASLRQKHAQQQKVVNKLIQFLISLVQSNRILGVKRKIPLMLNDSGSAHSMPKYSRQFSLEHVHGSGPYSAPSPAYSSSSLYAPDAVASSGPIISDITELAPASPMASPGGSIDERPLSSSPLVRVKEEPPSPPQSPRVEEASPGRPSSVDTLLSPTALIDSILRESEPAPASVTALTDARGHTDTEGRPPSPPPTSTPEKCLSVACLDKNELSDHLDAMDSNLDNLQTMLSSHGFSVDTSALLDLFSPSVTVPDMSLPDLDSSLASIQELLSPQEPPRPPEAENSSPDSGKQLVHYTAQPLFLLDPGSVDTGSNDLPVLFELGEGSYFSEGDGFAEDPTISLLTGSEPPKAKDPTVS
Summary of the method: as §1

SPIC = target: T2, SPIC (Homo sapiens, UniProt Q8N5J4 1-248); settings: protein: recombinant; tags: N-terminal GST; dsDNA, one strand shown
T2 sequence: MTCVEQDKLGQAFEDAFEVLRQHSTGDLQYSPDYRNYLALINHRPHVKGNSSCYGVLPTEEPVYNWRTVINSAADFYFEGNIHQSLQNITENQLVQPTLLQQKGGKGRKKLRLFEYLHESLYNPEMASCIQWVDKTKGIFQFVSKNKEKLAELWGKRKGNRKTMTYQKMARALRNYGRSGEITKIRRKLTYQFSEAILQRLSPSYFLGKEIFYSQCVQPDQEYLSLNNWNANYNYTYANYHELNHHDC
Summary of the method: as §1

ELF4 = ELF4 (Homo sapiens, UniProt Q99607 1-663); settings: protein: recombinant; tags: N-terminal GST; dsDNA, one strand shown
Chain of ELF4 (Q99607 whole entry): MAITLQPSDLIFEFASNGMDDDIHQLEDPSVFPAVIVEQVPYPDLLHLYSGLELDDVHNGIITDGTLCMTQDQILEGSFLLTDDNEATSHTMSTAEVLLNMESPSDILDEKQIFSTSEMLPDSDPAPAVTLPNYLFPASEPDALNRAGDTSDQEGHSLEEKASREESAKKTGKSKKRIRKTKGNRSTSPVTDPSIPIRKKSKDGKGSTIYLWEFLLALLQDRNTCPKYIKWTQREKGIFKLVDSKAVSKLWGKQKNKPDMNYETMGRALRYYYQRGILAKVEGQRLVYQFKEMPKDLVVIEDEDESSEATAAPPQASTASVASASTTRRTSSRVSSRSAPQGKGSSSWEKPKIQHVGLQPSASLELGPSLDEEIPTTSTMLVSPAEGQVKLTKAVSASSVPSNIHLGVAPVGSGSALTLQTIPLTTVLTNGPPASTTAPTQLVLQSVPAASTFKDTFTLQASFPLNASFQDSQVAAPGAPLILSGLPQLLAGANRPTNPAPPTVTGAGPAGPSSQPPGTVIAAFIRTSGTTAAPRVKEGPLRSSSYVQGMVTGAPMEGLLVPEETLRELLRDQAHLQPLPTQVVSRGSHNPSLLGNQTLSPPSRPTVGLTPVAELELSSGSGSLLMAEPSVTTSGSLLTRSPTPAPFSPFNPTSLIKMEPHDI
Summary of the method: as §1

ELK4 = target: T3, ELK4 (Homo sapiens, UniProt P28324-2 1-405); settings: protein: recombinant; tags: N-terminal GST; dsDNA, one strand shown
T3 sequence: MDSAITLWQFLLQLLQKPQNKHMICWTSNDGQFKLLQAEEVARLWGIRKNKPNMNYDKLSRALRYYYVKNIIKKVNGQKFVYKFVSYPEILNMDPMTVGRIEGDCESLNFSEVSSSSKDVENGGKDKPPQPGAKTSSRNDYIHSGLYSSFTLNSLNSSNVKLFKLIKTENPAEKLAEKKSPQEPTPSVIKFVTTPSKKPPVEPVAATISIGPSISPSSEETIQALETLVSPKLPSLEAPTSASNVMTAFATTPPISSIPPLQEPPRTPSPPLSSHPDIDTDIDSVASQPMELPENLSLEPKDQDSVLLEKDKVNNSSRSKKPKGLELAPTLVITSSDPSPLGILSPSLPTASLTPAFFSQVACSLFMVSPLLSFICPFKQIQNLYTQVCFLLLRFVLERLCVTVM
Summary of the method: as §1

ETV2 = target: T4, ETV2 (Homo sapiens, UniProt O00321 1-342); settings: protein: recombinant; tags: N-terminal GST; dsDNA, one strand shown
T4 sequence: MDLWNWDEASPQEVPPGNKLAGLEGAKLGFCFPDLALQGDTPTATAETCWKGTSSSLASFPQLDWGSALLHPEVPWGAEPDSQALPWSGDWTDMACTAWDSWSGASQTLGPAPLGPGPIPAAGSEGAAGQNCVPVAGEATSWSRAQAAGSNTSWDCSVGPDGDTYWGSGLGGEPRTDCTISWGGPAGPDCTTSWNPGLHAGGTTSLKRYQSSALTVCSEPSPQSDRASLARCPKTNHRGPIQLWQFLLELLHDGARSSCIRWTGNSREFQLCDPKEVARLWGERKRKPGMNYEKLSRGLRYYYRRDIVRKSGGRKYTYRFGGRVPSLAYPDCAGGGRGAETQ
Summary of the method: as §1

ELF3 = target: T5, ELF3 (Homo sapiens, UniProt P78545 1-371); settings: protein: recombinant; tags: N-terminal GST; dsDNA, one strand shown
T5 sequence: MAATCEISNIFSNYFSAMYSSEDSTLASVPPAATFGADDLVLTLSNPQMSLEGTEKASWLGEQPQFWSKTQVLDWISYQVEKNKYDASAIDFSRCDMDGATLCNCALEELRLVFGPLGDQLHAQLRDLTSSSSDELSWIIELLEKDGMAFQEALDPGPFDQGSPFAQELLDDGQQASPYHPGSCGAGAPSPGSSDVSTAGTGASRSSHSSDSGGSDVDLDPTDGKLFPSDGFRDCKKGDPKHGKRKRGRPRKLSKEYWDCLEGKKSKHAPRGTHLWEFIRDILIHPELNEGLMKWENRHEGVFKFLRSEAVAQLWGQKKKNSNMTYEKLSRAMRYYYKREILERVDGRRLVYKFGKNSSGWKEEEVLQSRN
Summary of the method: as §1

CRX = CRX (Homo sapiens, UniProt O43186 1-299); settings: protein: recombinant; tags: N-terminal GST; dsDNA, one strand shown
Chain of CRX (O43186 whole entry): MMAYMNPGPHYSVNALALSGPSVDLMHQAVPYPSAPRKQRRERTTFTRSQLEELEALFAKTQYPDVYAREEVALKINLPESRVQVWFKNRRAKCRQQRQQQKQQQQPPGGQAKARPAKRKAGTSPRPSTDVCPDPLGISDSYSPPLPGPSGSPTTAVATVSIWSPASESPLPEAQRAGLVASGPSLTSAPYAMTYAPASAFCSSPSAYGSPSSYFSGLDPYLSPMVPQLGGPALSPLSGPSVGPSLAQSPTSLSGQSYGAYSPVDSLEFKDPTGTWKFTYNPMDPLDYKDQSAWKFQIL
Summary of the method: as §1

ETV1 = ETV1 (Homo sapiens, UniProt P50549 1-477); settings: protein: recombinant; tags: N-terminal GST; dsDNA, one strand shown
Chain of ETV1 (P50549 whole entry): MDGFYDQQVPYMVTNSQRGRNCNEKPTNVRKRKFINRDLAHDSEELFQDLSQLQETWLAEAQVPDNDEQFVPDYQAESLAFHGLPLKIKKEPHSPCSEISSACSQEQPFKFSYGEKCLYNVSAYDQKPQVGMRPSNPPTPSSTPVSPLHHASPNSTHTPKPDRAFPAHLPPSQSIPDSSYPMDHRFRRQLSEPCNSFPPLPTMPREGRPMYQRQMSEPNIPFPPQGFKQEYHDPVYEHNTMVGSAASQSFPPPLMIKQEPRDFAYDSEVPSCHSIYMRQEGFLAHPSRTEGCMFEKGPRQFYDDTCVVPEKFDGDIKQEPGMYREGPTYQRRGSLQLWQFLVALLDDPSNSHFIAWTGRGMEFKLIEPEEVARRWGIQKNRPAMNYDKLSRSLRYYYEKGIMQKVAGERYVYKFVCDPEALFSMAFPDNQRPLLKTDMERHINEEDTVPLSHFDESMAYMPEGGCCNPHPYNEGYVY
Summary of the method: as §1

ERF = target: T6, ERF (Homo sapiens, UniProt P50548 1-548); settings: protein: recombinant; tags: N-terminal GST; dsDNA, one strand shown
T6 sequence: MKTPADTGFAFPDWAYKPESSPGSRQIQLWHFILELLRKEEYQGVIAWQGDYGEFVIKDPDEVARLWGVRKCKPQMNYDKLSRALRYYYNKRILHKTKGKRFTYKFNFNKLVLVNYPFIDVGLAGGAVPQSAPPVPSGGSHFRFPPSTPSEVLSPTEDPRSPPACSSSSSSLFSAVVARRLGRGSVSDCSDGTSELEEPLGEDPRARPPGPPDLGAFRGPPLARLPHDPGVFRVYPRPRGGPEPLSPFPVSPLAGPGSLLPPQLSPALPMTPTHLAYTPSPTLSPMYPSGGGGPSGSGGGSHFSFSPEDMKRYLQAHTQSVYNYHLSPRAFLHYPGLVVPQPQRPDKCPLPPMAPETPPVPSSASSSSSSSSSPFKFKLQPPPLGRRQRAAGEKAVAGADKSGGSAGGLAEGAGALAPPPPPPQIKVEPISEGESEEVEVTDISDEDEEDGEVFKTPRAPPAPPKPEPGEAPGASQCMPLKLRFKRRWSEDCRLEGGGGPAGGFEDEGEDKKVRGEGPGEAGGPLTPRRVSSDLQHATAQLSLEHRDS
Summary of the method: as §1

ETV3L = target: T7, ETV3L (Homo sapiens, UniProt Q6ZN32 1-361); settings: protein: recombinant; tags: N-terminal GST; dsDNA, one strand shown
T7 sequence: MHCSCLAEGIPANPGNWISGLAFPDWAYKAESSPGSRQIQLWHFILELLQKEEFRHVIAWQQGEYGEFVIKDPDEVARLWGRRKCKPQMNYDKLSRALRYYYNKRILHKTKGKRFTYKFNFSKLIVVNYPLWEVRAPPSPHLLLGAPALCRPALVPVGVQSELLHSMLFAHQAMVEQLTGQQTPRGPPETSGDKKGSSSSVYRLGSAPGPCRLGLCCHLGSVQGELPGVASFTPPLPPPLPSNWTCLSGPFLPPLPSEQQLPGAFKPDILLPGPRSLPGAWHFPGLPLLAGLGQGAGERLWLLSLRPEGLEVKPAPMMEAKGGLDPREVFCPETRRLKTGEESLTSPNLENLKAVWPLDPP
Summary of the method: as §1

ETS2 = target: T8, ETS2 (Homo sapiens, UniProt P15036 1-469); settings: protein: recombinant; tags: N-terminal GST; dsDNA, one strand shown
T8 sequence: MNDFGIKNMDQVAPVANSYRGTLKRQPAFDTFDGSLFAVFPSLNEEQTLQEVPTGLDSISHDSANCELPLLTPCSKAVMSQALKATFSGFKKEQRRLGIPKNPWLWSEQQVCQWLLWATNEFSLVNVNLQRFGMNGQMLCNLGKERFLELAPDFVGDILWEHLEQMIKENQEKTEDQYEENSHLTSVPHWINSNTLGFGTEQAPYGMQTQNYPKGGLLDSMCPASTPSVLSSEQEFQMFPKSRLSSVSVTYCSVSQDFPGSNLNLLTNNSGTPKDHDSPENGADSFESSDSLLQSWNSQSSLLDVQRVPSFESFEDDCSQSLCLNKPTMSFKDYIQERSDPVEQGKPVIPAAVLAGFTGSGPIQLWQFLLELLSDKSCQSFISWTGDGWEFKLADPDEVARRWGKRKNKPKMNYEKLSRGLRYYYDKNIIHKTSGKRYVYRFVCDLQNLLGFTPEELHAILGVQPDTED
Summary of the method: as §1

SPDEF = target: T9, SPDEF (Homo sapiens, UniProt O95238 1-335); settings: protein: recombinant; tags: N-terminal GST; dsDNA, one strand shown
T9 sequence: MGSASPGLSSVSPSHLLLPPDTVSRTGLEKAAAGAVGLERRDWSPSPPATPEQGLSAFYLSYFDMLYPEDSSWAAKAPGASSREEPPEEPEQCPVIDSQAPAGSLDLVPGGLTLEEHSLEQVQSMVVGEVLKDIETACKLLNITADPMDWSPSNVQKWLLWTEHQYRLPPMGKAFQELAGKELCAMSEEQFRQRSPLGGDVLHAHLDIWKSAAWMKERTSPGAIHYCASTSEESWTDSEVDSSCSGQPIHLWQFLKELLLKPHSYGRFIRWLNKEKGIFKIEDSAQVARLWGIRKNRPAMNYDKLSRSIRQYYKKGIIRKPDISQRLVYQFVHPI
Summary of the method: as §1

ETV7 = target: T10, ETV7 (Homo sapiens, UniProt Q9Y603 1-341); settings: protein: recombinant; tags: N-terminal GST; dsDNA, one strand shown
T10 sequence: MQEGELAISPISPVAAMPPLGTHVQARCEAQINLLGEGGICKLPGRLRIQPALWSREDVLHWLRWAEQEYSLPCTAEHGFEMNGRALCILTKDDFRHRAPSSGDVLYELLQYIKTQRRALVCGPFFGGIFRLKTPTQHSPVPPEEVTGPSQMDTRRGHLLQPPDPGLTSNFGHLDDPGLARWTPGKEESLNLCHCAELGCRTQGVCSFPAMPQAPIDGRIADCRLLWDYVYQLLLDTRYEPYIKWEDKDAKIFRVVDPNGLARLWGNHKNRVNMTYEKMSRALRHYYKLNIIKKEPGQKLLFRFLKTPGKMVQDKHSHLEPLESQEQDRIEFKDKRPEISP
Summary of the method: as §1

ELF5 = target: T11, ELF5 (Homo sapiens, UniProt Q9UKW6-2 1-255); settings: protein: recombinant; tags: N-terminal GST; dsDNA, one strand shown
T11 sequence: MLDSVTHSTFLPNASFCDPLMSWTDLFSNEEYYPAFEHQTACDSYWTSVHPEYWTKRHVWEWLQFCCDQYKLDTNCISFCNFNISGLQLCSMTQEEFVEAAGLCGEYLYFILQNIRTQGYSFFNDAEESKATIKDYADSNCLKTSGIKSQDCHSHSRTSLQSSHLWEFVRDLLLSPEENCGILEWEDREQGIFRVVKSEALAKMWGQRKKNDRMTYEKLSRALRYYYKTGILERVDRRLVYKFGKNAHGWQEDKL
Summary of the method: as §1

ETV3 = target: T12, ETV3 (Homo sapiens, UniProt P41162-2 1-143); settings: protein: recombinant; tags: N-terminal GST; dsDNA, one strand shown
T12 sequence: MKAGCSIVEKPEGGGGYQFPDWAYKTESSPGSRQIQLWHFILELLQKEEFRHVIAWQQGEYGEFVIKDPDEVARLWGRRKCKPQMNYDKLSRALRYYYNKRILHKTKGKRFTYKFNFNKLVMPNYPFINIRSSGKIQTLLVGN
Summary of the method: as §1

ETV6 = ETV6 (Homo sapiens, UniProt P41212 1-452); settings: protein: recombinant; tags: N-terminal GST; dsDNA, one strand shown
Chain of ETV6 (P41212 whole entry): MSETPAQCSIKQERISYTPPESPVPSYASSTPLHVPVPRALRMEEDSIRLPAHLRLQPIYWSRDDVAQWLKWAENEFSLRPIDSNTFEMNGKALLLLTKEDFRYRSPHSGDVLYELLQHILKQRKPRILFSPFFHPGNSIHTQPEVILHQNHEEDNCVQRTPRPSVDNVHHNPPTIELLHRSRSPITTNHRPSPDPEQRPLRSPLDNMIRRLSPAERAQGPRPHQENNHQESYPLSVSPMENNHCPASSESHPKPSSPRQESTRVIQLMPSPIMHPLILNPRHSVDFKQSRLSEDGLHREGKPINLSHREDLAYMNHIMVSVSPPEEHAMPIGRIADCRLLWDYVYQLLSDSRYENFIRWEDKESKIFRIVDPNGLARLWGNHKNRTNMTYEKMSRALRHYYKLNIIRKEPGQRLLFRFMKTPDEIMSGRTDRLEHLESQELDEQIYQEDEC
Summary of the method: as §1

Sequence: ATTTAA
- binding signal (FEV): 1.14 fold enrichment (6-mer frequency, TF over GST control)
- binding signal (ETV5): 1.24 fold enrichment (6-mer frequency, TF over GST control)
- binding signal (HSF1): 1.62 fold enrichment (6-mer frequency, TF over GST control)
- binding signal (SPIC): 1.22 fold enrichment (6-mer frequency, TF over GST control)
- binding signal (ELF4): 1.13 fold enrichment (6-mer frequency, TF over GST control)
- binding signal (ELK4): 1.18 fold enrichment (6-mer frequency, TF over GST control)
- binding signal (ETV2): 1.17 fold enrichment (6-mer frequency, TF over GST control)
- binding signal (ELF3): 1.11 fold enrichment (6-mer frequency, TF over GST control)
- binding signal (CRX): 2.38 fold enrichment (6-mer frequency, TF over GST control)
- binding signal (ETV1): 1.14 fold enrichment (6-mer frequency, TF over GST control)
- binding signal (ERF): 1.21 fold enrichment (6-mer frequency, TF over GST control)
- binding signal (ETV3L): 1.19 fold enrichment (6-mer frequency, TF over GST control)
- binding signal (ETS2): 1.28 fold enrichment (6-mer frequency, TF over GST control)
- binding signal (SPDEF): 1.24 fold enrichment (6-mer frequency, TF over GST control)
- binding signal (ETV7): 1.27 fold enrichment (6-mer frequency, TF over GST control)
- binding signal (ELF5): 1.1 fold enrichment (6-mer frequency, TF over GST control)
- binding signal (ETV3): 1.13 fold enrichment (6-mer frequency, TF over GST control)
- binding signal (ETV6): 1.21 fold enrichment (6-mer frequency, TF over GST control)
